Data reported in PubChem BioAssay (Tox21).
Results filed as inconclusive are left out. Calls of active or inactive are those of the source. Unless noted, the call rests on the fitted dose curve; in most records, active means well fitted curve in the direction sought with a large enough effect in the repeat runs; inconclusive means weak or mixed curves; inactive means no such curve, though single readings can be large; an effect the other way counts as inactive or inconclusive.

Tests used:
[1] = qHTS assay to identify small molecule agonists of the peroxisome proliferator-activated receptor delta (PPARd) signaling pathway - cell viability counter screen (AID 743211); further: nearly all actives have a fitted effect of over 55% in size
Outline: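 Tox21 library compounds, delivered in DMSO, were incubated 17 h with PPARd-bla HEK293H cells; cytotoxicity was taken from CellTiter-Glo luminescence read 30 min after reagent addition.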

[2] = target: Peroxisome proliferator-activated receptor delta (Homo sapiens) (UniProt Q03181); assay: qHTS assay to identify small molecule agonists of the peroxisome proliferator-activated receptor delta (PPARd) signaling pathway (AID 743212; calls by dose curve)
Peroxisome proliferator-activated receptor delta (Homo sapiens), sequence (Q03181 whole entry, looked up): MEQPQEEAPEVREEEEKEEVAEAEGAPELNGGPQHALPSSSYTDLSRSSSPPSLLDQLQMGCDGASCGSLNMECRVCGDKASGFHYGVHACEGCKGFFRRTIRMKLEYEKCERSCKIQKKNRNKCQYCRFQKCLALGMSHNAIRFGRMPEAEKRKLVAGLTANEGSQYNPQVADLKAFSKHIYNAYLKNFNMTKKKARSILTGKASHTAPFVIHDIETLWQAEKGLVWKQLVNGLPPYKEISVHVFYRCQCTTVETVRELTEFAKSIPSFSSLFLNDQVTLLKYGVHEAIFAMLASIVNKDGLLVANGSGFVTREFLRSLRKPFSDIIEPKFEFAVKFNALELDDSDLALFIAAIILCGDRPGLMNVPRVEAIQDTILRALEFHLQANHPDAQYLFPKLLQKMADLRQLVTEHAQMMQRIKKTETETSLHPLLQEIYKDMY
Outline: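 HEK293H PPARd-bla cells; 5 h preincubation 37 C/5% CO2; compound (DMSO) 37 C; LiveBLAzer B/G FRET substrate 2 h RT; fluorescence intensity.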

[3] = qHTS assay to identify small molecule antagonists of the peroxisome proliferator-activated receptor delta (PPARd) signaling pathway - cell viability counter screen (AID 743213); further: nearly all actives have a fitted effect of over 50% in size
Outline: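 Viability counter-screen, qHTS format: PPARd-bla HEK293H, L165041 300 nM final, 17 h compound exposure at 37 C, CellTiter-Glo luminescence after 30 min RT.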

[4] = qHTS assay to identify small molecule agonists of the farnesoid-X-receptor (FXR) signaling pathway - cell viability counter screen (AID 743218); further: nearly all actives have a fitted effect of over 45% in size
Outline: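 FXR-UAS-bla HEK 293T cells exposed to compounds for 16 h at 37C. Cytotoxicity read in the same wells by CellTiter-Glo luminescence after 30 min at room temperature, following the beta-lactamase FRET read.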

[5] = target: Vitamin D3 receptor (Homo sapiens) (UniProt P11473); assay: qHTS assay to identify small molecule agonists of the vitamin D receptor (VDR) signaling pathway (AID 743222; calls by dose curve)
Vitamin D3 receptor (Homo sapiens), sequence (P11473 whole entry, looked up): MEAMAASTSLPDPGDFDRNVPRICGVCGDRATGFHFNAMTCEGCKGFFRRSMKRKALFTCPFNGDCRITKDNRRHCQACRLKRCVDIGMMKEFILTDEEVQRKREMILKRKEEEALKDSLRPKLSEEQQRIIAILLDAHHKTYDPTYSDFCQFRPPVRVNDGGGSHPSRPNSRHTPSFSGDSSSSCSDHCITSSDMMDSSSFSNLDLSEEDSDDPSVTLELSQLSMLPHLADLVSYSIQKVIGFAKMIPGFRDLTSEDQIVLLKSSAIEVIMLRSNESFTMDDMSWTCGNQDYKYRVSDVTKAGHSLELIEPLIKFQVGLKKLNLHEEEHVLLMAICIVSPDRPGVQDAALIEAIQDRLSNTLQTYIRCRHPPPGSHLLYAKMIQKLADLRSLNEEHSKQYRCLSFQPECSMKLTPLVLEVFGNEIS
Outline: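 VDR-bla cells plated 4 h at 37 C, then exposed to compounds for 16 h at 37 C. Beta-lactamase reporter activity measured by fluorescence after 2 h room-temperature loading with LiveBLAzer B/G FRET substrate.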

[6] = target: Vitamin D3 receptor (Homo sapiens) (UniProt P11473); assay: qHTS assay to identify small molecule antagonists of the vitamin D receptor (VDR) signaling pathway (AID 743223; active means well fitted inhibition curve with a large enough effect in the signal ratio in the repeat runs, not every such curve was filed as active; the % refers to the signal ratio)
Outline: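 Quantitative HTS in VDR-bla reporter cells stimulated with 1alpha,25-dihydroxyvitamin D3, 3 nM final. Compound exposure 16 h, 37C, 5% CO2. Read-out: beta-lactamase FRET substrate fluorescence, 2 h RT.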

[7] = qHTS assay to identify small molecule agonists of the vitamin D receptor (VDR) signaling pathway - cell viability counter screen (AID 743224); further: series mostly up to about 63 µM; nearly all actives have a fitted effect of over 50% in size
Outline: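 VDR-bla cells, 4 h after plating, exposed to compounds for 16 h at 37C; viability then read in the same wells as CellTiter-Glo luminescence after 30 min at room temperature, following the bla FRET read.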

[8] = qHTS assay to identify small molecule agonists of the NFkB signaling pathway (AID 1159509; active means well fitted curve in the direction sought with a large enough effect in the signal ratio in the repeat runs, not every such curve was filed as active; the % refers to the signal ratio; further: series mostly up to about 61 µM)
Outline: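 NFkB-bla ME-180 cells carry a beta-lactamase reporter under an NF-kB response element. They were plated overnight, then exposed to compounds for 5 h at 37 C. Read-out is LiveBLAzer FRET after 1.5 hr at room temperature (405 nm excitation; 460/530 nm emission).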

[9] = qHTS assay to identify small molecule agonists of the NFkB signaling pathway - cell viability counter screen (AID 1159515; calls by dose curve; further: series mostly up to about 61 µM; nearly all actives have a fitted effect of over 55% in size)
Outline: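 NFkB-bla ME-180 cells, 2,000/well, plated overnight at 37 C; compound added for 5 hr at 37 C. Viability read in the same wells as the bla reporter, by CellTiter-Glo luminescence after 30 min at room temperature.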

[10] = qHTS assay to identify small molecule agonists of the endoplasmic reticulum stress response signaling pathway - cell viability counter screen (AID 1159517; calls by dose curve;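 further: HeLa cells carrying an ER stress response element beta-lactamase reporter; series mostly up to about 61 µM; nearly all actives have a fitted effect of over 50% in size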)
Outline: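 HeLa cells carrying an ESRE-driven beta-lactamase reporter receive compound for 5 hr at 37 C. Cell viability is then gauged with CellTiter-Glo by luminescence, 30 min at room temperature.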

[11] = target: Nuclear receptor ROR-gamma (Homo sapiens) (UniProt P51449); assay: qHTS assay to identify small molecule antagonists of the retinoid-related orphan receptor gamma (ROR-gamma) signaling pathway (AID 1159521;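 further: CHO cells with doxycycline inducible ROR-gamma driving an RORE luciferase reporter; top concentration of the series differs between compounds; nearly all actives have a fitted effect of over 50% in size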)
Outline: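 Inducible-expression reporter assay: doxycycline (1 uM final) switched on RORγ in CHO cells bearing a ROR response element-luciferase construct, with test compounds present from 2 h beforehand. Decreased luminescence after 16 h defined antagonist activity.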

[12] = qHTS assay to identify small molecule agonists of the AP-1 signaling pathway - cell viability counter screen (AID 1159525; calls by dose curve; further: nearly all actives have a fitted effect of over 55% in size)
Outline: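 Luminescent ATP readout (Cell Titer Glo, 30 min RT), normalised to DMSO and tetra n-octyl ammonium bromide controls. Cells were ME-180 AP-1-bla in 0.5% dialyzed FBS Opti-MEM, with a 5 h, 37 °C compound exposure.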

[13] = qHTS assay to identify small molecule agonists of the AP-1 signaling pathway (AID 1159526; calls by dose curve)
[14] = qHTS assay to identify small molecule antagonists of the farnesoid-X-receptor (FXR) signaling pathway - cell viability counter screen (AID 743221; active means well fitted cell-killing curve with a large enough effect in the repeat runs, not every such curve was filed as active; further: nearly all actives have a fitted effect of over 50% in size)
Outline: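 Cytotoxicity is taken from ATP luminescence (CellTiter-Glo, 30 min, room temperature) in FXR-bla HEK 293T cells previously incubated 16 h at 37 C with compound and chenodeoxycholic acid at 50 uM final.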

[15] = qHTS assay to identify small molecule antagonists of the retinoid-related orphan receptor gamma (ROR-gamma) signaling pathway - cell viability counter screen (AID 1159520); further: nearly all actives have a fitted effect of over 50% in size
Outline: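 Cytotoxicity was read from cellular ATP (CellTiter-Glo luminescence) after 16 hr at 37 C with 1 uM doxycycline induction. The inducer was added 2 hr after compound transfer to Tet-on ROR gamma CHO cells.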

[16] = target: Peroxisome proliferator-activated receptor delta (Homo sapiens) (UniProt Q03181); assay: qHTS assay to identify small molecule antagonists of the peroxisome proliferator-activated receptor delta (PPARd) signaling pathway (AID 743215; active means well fitted inhibition curve with a large enough effect in the signal ratio in the repeat runs, not every such curve was filed as active; the % refers to the signal ratio;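 further: cells stimulated with agonist L165041 at 300 nM final during compound exposure; series mostly up to about 62 µM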)
Outline: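 PPARd-bla HEK293H cells (UAS-bla reporter) preincubated 5 h, then given compound plus 300 nM final L165041 agonist for 17 h at 37 C. Beta-lactamase activity read by LiveBLAzer B/G FRET substrate fluorescence after 2 h at room temperature.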

[17] = target: Bile acid receptor (Homo sapiens) (UniProt Q96RI1); assay: qHTS assay to identify small molecule antagonists of the farnesoid-X-receptor (FXR) signaling pathway (AID 743217; active means well fitted inhibition curve with a large enough effect in the signal ratio in the repeat runs, not every such curve was filed as active; the % refers to the signal ratio)
Bile acid receptor (Homo sapiens), sequence (Q96RI1 whole entry, looked up): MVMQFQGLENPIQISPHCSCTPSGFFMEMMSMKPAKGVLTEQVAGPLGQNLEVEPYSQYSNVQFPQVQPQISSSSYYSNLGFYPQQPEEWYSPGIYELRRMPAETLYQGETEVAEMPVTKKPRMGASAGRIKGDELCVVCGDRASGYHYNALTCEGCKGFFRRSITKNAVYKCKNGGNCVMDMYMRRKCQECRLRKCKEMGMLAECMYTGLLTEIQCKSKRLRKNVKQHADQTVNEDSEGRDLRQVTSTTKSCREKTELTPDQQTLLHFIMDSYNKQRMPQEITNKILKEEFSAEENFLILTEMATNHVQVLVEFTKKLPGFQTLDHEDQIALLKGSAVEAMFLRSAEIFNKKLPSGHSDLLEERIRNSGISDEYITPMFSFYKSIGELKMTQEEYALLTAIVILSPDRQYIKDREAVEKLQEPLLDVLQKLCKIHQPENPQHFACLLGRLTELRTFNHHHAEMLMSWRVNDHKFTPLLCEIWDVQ
Outline: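 FXR-UAS-bla HEK 293T cells (beta-lactamase reporter) given compound plus chenodeoxycholic acid (50 uM final), 16 h at 37C. LiveBLAzer B/G FRET substrate added for 2 h at room temperature; fluorescence read.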

[18] = target: Bile acid receptor (Homo sapiens) (UniProt Q96RI1); assay: qHTS assay to identify small molecule agonists of the farnesoid-X-receptor (FXR) signaling pathway (AID 743220; active means well fitted activation curve with a large enough effect in the signal ratio in the repeat runs, not every such curve was filed as active; the % refers to the signal ratio)
Outline: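 Beta-lactamase reporter under UAS control in GeneBLAzer FXR HEK 293T cells (5000/well) measured with LiveBLAzer FRET substrate after 2 h at room temperature. Compound exposure lasted 16 h at 37C.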

[19] = qHTS assay to identify small molecule antagonists of the vitamin D receptor (VDR) signaling pathway - cell viability counter screen (AID 743225); further: nearly all actives have a fitted effect of over 50% in size
Outline: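 Same-well multiplex: following 16 h treatment of HEK 293T cells carrying a UAS-driven beta-lactamase reporter with compound and agonist (3 nM final), and a 2 h FRET substrate step, CellTiter-Glo was added and luminescence read after 30 min.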

[20] = qHTS assay to identify small molecule agonists of the endoplasmic reticulum stress response signaling pathway (AID 1159516; active means well fitted activation curve with a large enough effect in the signal ratio in the repeat runs, not every such curve was filed as active; the % refers to the signal ratio)
Outline: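 CellSensor ESRE-bla HeLa cells, 1,500 per well, plated overnight, then exposed to compounds for 5 hr at 37 C. Beta-lactamase reporter read with LiveBLAzer B/G FRET substrate after 2 hr at room temperature, 405 nm excitation, 460 and 530 nm emission.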

Measured: Potency

CC1CCCC(=O)C1=O (configuration not stated)
inactive: [1] | [2] | [3] | [4] | [5] | [6] | [7] | [8] | [9] | [10] | [11] | [12] | [13]

CCOC(=O)c1c(N)sc2c1CCN(Cc1ccccc1)C2
inactive: [3] | [4] | [14] | [6] | [7] | [8] | [9] | [10] | [15] | [11] | [12] | [13]

CC(CCc1ccc(O)cc1)NCCc1ccc(O)c(O)c1 (configuration not stated)
inactive: [1] | [2] | [16] | [17] | [4] | [18] | [14] | [7] | [19] | [8] | [9] | [10] | [15] | [12] | [13]

CC(=O)OCC(C)C
inactive: [1] | [3] | [14] | [5] | [6] | [7] | [8] | [9] | [10] | [15] | [11] | [12] | [13]

COc1cc(NS(=O)(=O)c2ccc(N)cc2)nc(C)n1
inactive: [2] | [3] | [16] | [17] | [4] | [18] | [14] | [5] | [6] | [7] | [8] | [9] | [10] | [15] | [12] | [13]

CC(C)(C)NCC(O)COc1cccc2c1C[C@H](O)[C@H](O)C2 (some centres not stated)
inactive: [1] | [4] | [14] | [7] | [19] | [8] | [9] | [10] | [15] | [11] | [12] | [13]

O=C1c2ccccc2C(=O)c2c(O)ccc(O)c21
inactive: [1] | [3] | [4] | [14] | [6] | [8] | [9] | [10] | [15] | [11] | [12] | [13]

CC(CO)(CO)C(=O)O
inactive: [1] | [17] | [18] | [14] | [5] | [6] | [7] | [19] | [8] | [9] | [10] | [11] | [12] | [13]

Cc1ccc(N(CC2=NCCN2)c2cccc(O)c2)cc1
inactive: [2] | [3] | [16] | [18] | [14] | [5] | [6] | [7] | [19] | [8] | [9] | [10] | [15] | [11] | [12] | [13]

O=c1[nH]c2cc(C(F)(F)F)c(N3CCOCC3)cc2n(CP(=O)(O)O)c1=O
inactive: [1] | [2] | [3] | [16] | [17] | [4] | [18] | [19] | [8] | [20] | [15] | [11] | [12] | [13]
